# High-throughput results: PubChem BioAssay, National Center for Advancing Translational Sciences (NCATS)
# IL-1B inflam inh – blocks inflammasome-driven IL-1 beta release; THP-1 LPS/ATP IL-1B secretion, AlphaLISA, 16 h; stronger effect = lower value; activity change, % at 57.5 µM; hit rate 4.7% among 360,000; in the data active = activity change below about -50%; inconclusive = mostly about -30% to -49%
#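 Secreted IL-1B measured by AlphaLISA bead assay after 16 h compound exposure of THP-1 cells; compounds (final up to 57.5 uM) added 1 h before LPS (250 ng/mL) and ATP (1.25 mM) stimulation; lower signal means less secretion.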
# Giardia killer – Giardia lamblia killing. hit rate 0.15% among 340,000. activity change, % at 7.66 µM, hits read low. Giardia lamblia trophozoite viability; in the data active = activity change below about -80%; inconclusive = between about -30% and that limit;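 also: parasites exposed to compound for two days anaerobically before the ATP read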
#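 Trophozoite viability was measured as ATP-dependent luminescence, read 15-30 min after reagent addition. Before that, parasites at 100 cells/well were exposed to compounds for 48 h, anaerobically, at 37 deg C.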
# TDP1 block – TDP1 (human) enzyme inhibition. hit rate 0.28% among 350,000. Q9NUW8. Potency, µM (series often up to 130 µM), for the others: top-dose activity change, negative = inhibition, hits mostly inhibitors. recombinant TDP1, AlphaScreen DNA substrate cleavage; also: potency is read from the fitted curve at half-maximal effect; nearly all actives have a fitted effect of over 40% in size
# Target sequence (Q9NUW8 whole entry, looked up): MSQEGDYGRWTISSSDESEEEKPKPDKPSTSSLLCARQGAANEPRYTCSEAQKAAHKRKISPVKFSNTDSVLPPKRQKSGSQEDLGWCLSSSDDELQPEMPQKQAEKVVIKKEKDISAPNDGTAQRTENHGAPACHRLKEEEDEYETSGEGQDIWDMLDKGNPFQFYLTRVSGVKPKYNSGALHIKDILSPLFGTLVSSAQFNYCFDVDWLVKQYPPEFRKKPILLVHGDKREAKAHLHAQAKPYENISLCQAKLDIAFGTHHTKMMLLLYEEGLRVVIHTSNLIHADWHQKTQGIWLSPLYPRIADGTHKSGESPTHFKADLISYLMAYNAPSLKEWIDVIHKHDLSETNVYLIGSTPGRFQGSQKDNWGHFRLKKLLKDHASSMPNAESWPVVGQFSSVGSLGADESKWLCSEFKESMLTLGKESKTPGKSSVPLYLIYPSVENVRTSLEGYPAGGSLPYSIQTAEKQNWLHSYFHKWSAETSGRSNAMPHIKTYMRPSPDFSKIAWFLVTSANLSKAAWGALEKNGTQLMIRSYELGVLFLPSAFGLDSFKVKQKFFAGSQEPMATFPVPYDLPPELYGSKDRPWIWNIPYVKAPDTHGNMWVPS
#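 Signal: AlphaScreen proximity between streptavidin donor and anti-FITC acceptor beads on intact substrate. Reaction: Tdp1 1 nM, substrate 15 nM final, 5 min RT after 15 min compound preincubation.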
# ELG1 DNA repair – ELG1-dependent DNA repair inhibition; HEK293T ELG1-luciferase reporter, luminescence, 16 h; DNA damage induced by 5-fluorouridine; Potency, µM (doses to about 46.1 µM), without a hit: top-dose activity change, negative = inhibition, actives largely listed as inhibitors; hit rate 2.3% among 330,000; also: potency is read from the fitted curve at half-maximal effect; nearly all actives have a fitted effect of over 55% in size
#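 5-Fluorouridine DNA damage + compound/DMSO, 2,000 cells/well, 16 h, 37 °C/5% CO2. ONE-Glo, 30 min RT, luminescence. Readout = decrease in reporter signal.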
# TDP1 cell CPT – growth inhibition of DT40 Tdp1-/-;hTDP1 cells with camptothecin (screen for TDP1 inhibitors) | chicken DT40 Tdp1-/-;hTDP1 cells + 20 nM CPT, ATP luminescence, 48 h | Potency, µM (top dose mostly 46.2 µM), inactives show top-dose activity change, negative = growth inhibition, actives largely listed as inhibitors | hit rate 12% among 420,000; also: potency is read from the fitted curve at half-maximal effect; nearly all actives have a fitted effect of over 55% in size
#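 Chicken DT40 Tdp1-/- cells stably complemented with human TDP1 were seeded at 400 cells/well in medium containing 20 nM camptothecin, exposed to pin-transferred compounds, and grown at 37 °C for at least 48 hr. Viability was read as ATP luminescence.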
# DT40 TDP1 no CPT – qHTS for Inhibitors of human tyrosyl-DNA phosphodiesterase 1 (TDP1): qHTS in cells in absence of CPT | DT40 Tdp1-/- hTDP1 cells, no CPT, ATP luminescence, 48 h | Potency, µM (series often up to 46.2 µM), inactives show top-dose activity change, negative = growth inhibition, most hits filed as inhibitors | hit rate 15% among 420,000 | AID 686978, 2013; also: potency is read from the fitted curve at half-maximal effect; nearly all actives have a fitted effect of over 55% in size
#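 Growth of hTDP1-complemented DT40 Tdp1-knockout cells is measured by ATP luminescence after at least 48 hr compound exposure at 37 °C, with DMSO substituting for the 20 nM CPT used in the parallel screen.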
# * hit, by the source's call; ? = inconclusive; nt = no result shown; [ ] = remark or other dose. Shown are actives, neighbours in structure and some others; about 19% of the full set was active somewhere. Unless noted, calls follow the shape of the dose curve; as a rule, active = well fitted curve in the direction sought with a large enough effect; inconclusive = small, poorly fitted or top-dose-only effect, or another doubt; inactive = no such curve, though single readings can be large; an effect the other way counts as inactive or inconclusive. % is scaled to controls: 0 for no effect and ±100 for the full control effect.
SMILES,IL-1B inflam inh,Giardia killer,TDP1 block,ELG1 DNA repair,TDP1 cell CPT,DT40 TDP1 no CPT
CCOc1cc(CNCCCN2CCOCC2)cc(Br)c1OCC(=O)Nc1cccc(C(F)(F)F)c1,-22,?,0%,0%,5.2µM*,4.1µM*
Cc1ccccc1CCNC(=O)C1CC(O)CN1C(=O)Nc1ccccc1 (centres undefined),-1,-11,nt,-2%,-16%,?
CC(C)Cc1nc2cc(NS(=O)(=O)N(C)C)cc(C(=O)N3CCc4ccccc4C3)c2n1C,nt,nt,nt,nt,7%[9.04 µM],-16%
Cc1ccc(C2NC(=O)c3sc(=S)n(-c4ccccc4)c3N2)cc1 (centres undefined),12,-12,5%,-10%,23µM*,-30%
COc1cccc(N2CCN(S(=O)(=O)c3ccc(-c4cnc(C5CC5)o4)cc3)CC2)c1,23,-5,1%,-2%,-20%,0%
CCN(C[C@H]1N[C@@](Cc2ccccc2)(C(=O)OC)[C@H]2C(=O)N(Cc3ccccc3)C(=O)[C@@H]12)S(=O)(=O)c1ccccc1,-13,8,0%,-8%,?,23µM*
O=C(N/N=C/c1ccc2c(c1)OCO2)c1sc2cc(Cl)ccc2c1Cl,21,-16,1%,13%,5.8µM*,5.2µM*
CC1CCCCN1C(=O)COC(=O)c1ccc(S(C)(=O)=O)c([N+](=O)[O-])c1 (centres undefined),nt,-12,-1%,nt,2.2µM*,3.2µM*
COc1cccc(NC(=O)CN2C(=O)NC(c3ccccc3)(c3ccccc3)C2=O)c1,-22,-4,-21%,-1%,20%,?
O=C(N[C@H]1CCC(=O)N(CCSc2ccc(Br)cc2)CC1)OCc1ccccc1,-22,14,0%,?,15µM*,16µM*
CCC(c1nnnn1-c1c(C)cccc1C)N1CCN(c2ccccn2)CC1 (centres undefined),52,nt,nt,nt,?,?
COc1ccc(O)c(/C=N/n2c(-c3ccco3)csc2=Nc2cccnc2)c1,0,6,7%,12%,-27%,?
CC(C)C1Oc2ccccc2N(CC(=O)NC2CCCCC2)C1=O (centres undefined),?,6,nt,8%,?,?
CC(=O)O[C@@H]1[C@@H](O)CN[C@@H]1Cc1ccccc1,nt,-83*,1%,nt,nt,nt
Cc1cc(N2CCN(C(=O)c3ccco3)CC2)n2ncnc2n1,-12,0,5%,11%,-4%,-7%
CC(=O)N1c2ccc(S(=O)(=O)NCC3CCC(C(=O)NC(C)(C)C)CC3)cc2CC1C (centres undefined),nt,nt,0%,nt,?,?
COc1cc2nc(C)sc2cc1SC,4,-13,7%,15%,?,?
O=C1C(=O)N(Cc2ccc(Cl)c(Cl)c2)c2ccccc21,nt,nt,nt,nt,2.7µM*,1.9µM*
Cc1ccc2c(c1)N(CCC(=O)NCc1ccccc1Cl)C(=O)CO2,nt,nt,0%,nt,4%,-24%
c1ccc(C(c2ccccc2)N2CCCC3(CCNCC3)C2)cc1,nt,nt,nt,nt,9.2µM*,6.5µM*
Cc1nc(Nc2ccccc2)[nH]c(=O)c1CCC(C)C,23,7,7%,?,7.3µM*,?
O=C(O)C1CCN(C(=O)c2ccccc2Cl)CC1,25,-7,-2%,6%,-9%,-16%
COc1ccccc1Nc1cc2ccccc2c(=O)[nH]1,nt,nt,2%,nt,nt,nt
O=C(NCc1cccnc1)c1ccc([N+](=O)[O-])cc1,-1,19,-4%,8%,4%,7%
COc1cc(C)ccc1OCc1cc(C(=O)N2CCN(C)C[C@@H]2c2ccccc2)no1,0,-23,6%,?,?,-27%
SMILES,IL-1B inflam inh,Giardia killer,TDP1 block,ELG1 DNA repair,TDP1 cell CPT,DT40 TDP1 no CPT
COc1ccc(/C=C\c2onc(C)c2S(=O)(=O)N2CCC(C(=O)Nc3ccccc3OC)CC2)cc1,nt,nt,5%,nt,?,23µM*
O=C(Nc1cccnc1)c1ccc(-c2cc(Cl)ccc2Cl)o1,-16,4,3%,?,?,21µM*
Cc1ccc(NC(=O)c2ccc3c(c2)CCN3S(C)(=O)=O)cc1C,-18,2,nt,-4%,-110%,?
COC(=O)c1cc(NC(=S)NCc2ccc(Cl)cc2)cc(C(=O)OC)c1,-5,5,-1%,0%,16µM*,?
COc1ccc(CNc2nc(Cl)nc3nc[nH]c23)cc1,nt,2,0%,nt,7%,?
CC(C)(CNC(=O)c1sc2cc(Cl)ccc2c1Cl)N1CCOCC1,?,-5,nt,?,16µM*,16µM*
CCN(c1ccc(OC)cc1)S(=O)(=O)c1nnc(NC(=O)c2ccco2)s1,?,-23,6%,8%,-22%,-7%
CCCN1CCCC(c2cccc(S(C)(=O)=O)c2)C1 (centres undefined),nt,nt,4%,nt,nt,nt
COc1ccccc1N1CCN(C(=O)c2cc(-c3ccc(Cl)cc3)on2)CC1,0,-15,2%,-10%,22µM*,?
Cc1ccc(S(=O)(=O)N2CCCOC2CNC(=O)C(=O)NCCc2c[nH]c3ccccc23)cc1 (centres undefined),-60*,-12,7%,23µM*,15µM*,18µM*
O=C(NCc1ccncc1)c1cccc(S(=O)(=O)N2CCc3ccccc32)c1,-12,-8,3%,?,21µM*,?
CCC(C)N1C(=O)S/C(=C/c2ccc3c(c2)n(C)c(=O)n3C)C1=O (centres undefined),0,26,5%,-5%,23µM*,23µM*
CCOc1ccc(C(=O)N2CCN(CC(=O)N3CCCC3)CC2)cc1OCC,-8,-27,-1%,?,-1%,6%
CN1/C(=C\C(=O)CSc2nncn2C)C(C)(C)c2ccccc21,10,-7,3%,5%,17%,-5%
COc1ccc(NC(=O)c2sc3nc(N4CCCC4)c4c(c3c2N)CC(C)(C)OC4)c(OC)c1,?,-24,4%,0%,?,-28%
CCCCNC(=O)CN1C(=O)c2cccnc2Sc2ccccc21,nt,nt,6%,nt,-12%,?
Oc1ccc(/C=C/c2ccnc3ccccc23)cc1,-62*,12,5%,-2%,18µM*,12µM*
COc1ccc(N2CCN(S(=O)(=O)c3ccc(OC)c(C(=O)N4CCOCC4)c3)CC2)cc1,3,3,9%,-10%,-9%,-13%
CCC1=C(OC(=O)N(CC)CC)N2C(=O)OC(=NCCOC)[C@]2(C)[C@H]2C1=CC[C@H]1C(=O)N(CC)C(=O)[C@H]12,nt,nt,1%,nt,nt,nt
CCC(=O)N1CCc2cc(S(=O)(=O)NC(C(=O)NC3CCCc4ccccc43)C(C)C)ccc21 (centres undefined),-4,38,-5%,7%,-25%,?
O=C(C[n+]1cccc(NC(=O)c2ccccc2)c1)c1ccccc1,18,4,5%,0%,-1%,?
